Potency data for 31 compounds are collected here from PubChem BioAssay (NCATS).

Each structure is given as a SMILES string. Several values for one entry are separate records, joined by “and”; a condition that tells them apart may be missing. Identical values can stand only once. Unmarked numbers belong to inactive results.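 Rule for the calls, unless noted: active = compounds whose dose series gives a full or clear partial fitted curve of increased nuclear translocation; inconclusive = weak partial curve or effect only at the top dose; inactive = no dose-dependent translocation response.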 Bounds are passed on as bounds.
Potency is the fitted concentration of half-maximal effect.

The target of the first assay is Glucocorticoid receptor (Homo sapiens) (UniProt P04150). The assay can be described thus: GR-GFP Redistribution (AID 450). The following applies: U2OS GR-GFP nuclear translocation, laser cytometry, 2 h.
Chain of Glucocorticoid receptor (Homo sapiens) (P04150 whole entry, looked up): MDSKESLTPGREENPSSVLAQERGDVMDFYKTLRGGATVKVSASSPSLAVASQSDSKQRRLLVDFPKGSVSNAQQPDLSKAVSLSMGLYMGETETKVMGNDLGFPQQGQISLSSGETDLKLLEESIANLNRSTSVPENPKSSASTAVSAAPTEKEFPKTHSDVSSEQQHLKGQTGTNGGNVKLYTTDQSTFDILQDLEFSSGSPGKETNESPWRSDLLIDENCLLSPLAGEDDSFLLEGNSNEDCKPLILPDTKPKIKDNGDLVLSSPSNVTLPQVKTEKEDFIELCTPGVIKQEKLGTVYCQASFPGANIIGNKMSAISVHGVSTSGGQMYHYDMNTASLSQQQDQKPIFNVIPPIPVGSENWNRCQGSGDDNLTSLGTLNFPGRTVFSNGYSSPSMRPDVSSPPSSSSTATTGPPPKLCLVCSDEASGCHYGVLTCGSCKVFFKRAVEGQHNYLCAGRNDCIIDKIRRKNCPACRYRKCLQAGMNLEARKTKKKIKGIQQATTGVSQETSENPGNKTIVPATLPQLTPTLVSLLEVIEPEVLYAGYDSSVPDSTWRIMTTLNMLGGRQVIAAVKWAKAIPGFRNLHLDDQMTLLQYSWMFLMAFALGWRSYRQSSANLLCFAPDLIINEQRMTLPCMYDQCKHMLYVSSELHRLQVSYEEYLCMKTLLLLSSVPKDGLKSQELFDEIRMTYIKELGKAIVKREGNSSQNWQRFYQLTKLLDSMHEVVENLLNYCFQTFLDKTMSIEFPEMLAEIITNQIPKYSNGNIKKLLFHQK
As to `Cn1cnc(CCN)c1`, the Potency is more than 46 µM.
`O=C(O)CC[N+](=O)[O-]`: the Potency is more than 46 µM.
In the case of `CCCN1CCO[C@@H]2c3cc(O)ccc3OC[C@H]21`, the Potency is more than 46 µM.
In the case of `CNCCc1c[nH]c2ccc(O)cc12`, the Potency is more than 46 µM.
For the compound `S=C(NC1CCCCC1)N1CCC(c2cnc[nH]2)CC1`, the Potency is more than 46 µM.
Take `CCCN(CCC)[C@@H]1CCc2ccc(O)cc2C1`: the Potency is more than 46 µM.
With `CC1=NN=C(c2ccc(N)cc2)c2cc3c(cc2C1)OCO3`, the Potency was more than 46 µM.
On to `COC(=O)[C@@H](N)CCCN=C(N)N[N+](=O)[O-]`, for which the Potency is more than 46 µM.
With `NCc1cc(=O)[nH]o1`, the Potency is more than 46 µM.
For the compound `O=C(O)Cc1cnc[nH]1`, the Potency was more than 46 µM.
`COc1ccc(C(=O)c2c(C)n(CCN3CCOCC3)c3cc(I)ccc23)cc1`: the Potency is more than 46 µM.
Same read-out and setting: next, `CCCCc1ccc(C(=O)O)nc1`: > 46 µM and > 20.6 µM; `NC(=NCCC[C@H](N)C(=O)O)N[N+](=O)[O-]`: more than 46 µM; `CNCCc1ccc(O)c(O)c1`: more than 46 µM.
Still for that read-out and setting: next, `C[C@@H]1O[C@H](C[N+](C)(C)C)C[C@H]1O`: more than 46 µM.
For the compound `NCCc1c[nH]c2ccccc12`, the Potency was more than 46 µM.
Regarding `c1ccc(CCCN2CCN(CCOC(c3ccccc3)c3ccccc3)CC2)cc1`, the Potency was more than 46 µM.
As to `CCOC(=O)c1cncn1[C@H](C)c1ccccc1`, the Potency was more than 46 µM.
Take `O=c1cccc2n1CC1CNC[C@H]2C1`: the Potency is > 20.6 µM and > 46 µM.
For `CC(C)Oc1cccnc1N(C)C1CCN(Cc2ccccc2)CC1`, the Potency was more than 46 µM.
`C[C@@H](N)Cc1cnc[nH]1`: the Potency was more than 46 µM.
Same read-out and setting: next, `CC(=O)NCCc1c[nH]c2ccccc12`: more than 46 µM.
The same measure, in the same setting: for `O=C1CCCN1CC#CCN1CCCC1` the value was more than 46 µM; for `CCCN1CCC[C@H](c2cccc(O)c2)C1`, more than 46 µM; for `Cc1c(C(=O)c2cccc3ccccc23)c2cccc3c2n1[C@H](CN1CCOCC1)CO3`, more than 46 µM.
In the case of `CC(=O)OCC1=C(C(=O)O)N2C(=O)[C@@H](N)[C@@H]2SC1`, the Potency is more than 20.6 µM.
The same measure, in the same setting: next, `CN[C@@H]1C[C@@H](c2ccc(Cl)c(Cl)c2)c2ccccc21`: more than 46 µM; `NCCc1c[nH]c2ccc(O)cc12`: > 46 µM and > 20.6 µM.
Turning to `Cc1nc(-c2ccc(-c3ccc(C(=O)N4CCc5cc6c(cc54)C4(CCN(C)CC4)CO6)cc3)c(C)c2)no1`, the Potency was more than 46 µM.
On to `Cc1nccc2c1[nH]c1ccccc12`, for which the Potency was > 46 µM and > 20.6 µM.
In the case of `C#CCOC(=O)C1=CCCN(C)C1`, the Potency is more than 46 µM.

For another assay the target is unchanged. Briefly: GR-EFC Redistribution (AID 451; calls by dose curve). The following applies: CHO-K1 GR-EFC translocation, beta-gal luminescence, 2 h. A digest of the protocol:
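Translocation of GR-ED fusion to nuclear EA restores b-gal, read by luminescence after 1 h room-temperature detection. Engineered CHO-K1 biosensor cells, 1,000/well, exposed 2 h at 37 C to titrations up to 46 uM final.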
Turning to `Cn1cnc(CCN)c1`, the Potency was more than 46 µM.
Consider `O=C(O)CC[N+](=O)[O-]`, for which the Potency was more than 46 µM.
As for `CCCN1CCO[C@@H]2c3cc(O)ccc3OC[C@H]21`, the Potency is more than 46 µM.
Take `CNCCc1c[nH]c2ccc(O)cc12`: the Potency is more than 46 µM.
As for `S=C(NC1CCCCC1)N1CCC(c2cnc[nH]2)CC1`, the Potency was more than 46 µM.
As to `CCCN(CCC)[C@@H]1CCc2ccc(O)cc2C1`, the Potency is more than 46 µM.
For `CC1=NN=C(c2ccc(N)cc2)c2cc3c(cc2C1)OCO3`, the Potency was more than 46 µM.
Regarding `COC(=O)[C@@H](N)CCCN=C(N)N[N+](=O)[O-]`, the Potency was more than 46 µM.
Still for that read-out and setting: next, `NCc1cc(=O)[nH]o1`: more than 46 µM; `O=C(O)Cc1cnc[nH]1`: more than 46 µM.
As for `COc1ccc(C(=O)c2c(C)n(CCN3CCOCC3)c3cc(I)ccc23)cc1`, the Potency is more than 46 µM.
For `CCCCc1ccc(C(=O)O)nc1`, the Potency was > 46 µM and > 20.6 µM.
`NC(=NCCC[C@H](N)C(=O)O)N[N+](=O)[O-]`: the Potency is more than 20.6 µM.
Turning to `CNCCc1ccc(O)c(O)c1`, the Potency is more than 46 µM.
Regarding `C[C@@H]1O[C@H](C[N+](C)(C)C)C[C@H]1O`, the Potency is more than 46 µM.
Take `NCCc1c[nH]c2ccccc12`: the Potency was more than 46 µM.
The same measure, in the same setting: for `c1ccc(CCCN2CCN(CCOC(c3ccccc3)c3ccccc3)CC2)cc1` the value was more than 46 µM; for `CCOC(=O)c1cncn1[C@H](C)c1ccccc1`, more than 46 µM.
Turning to `O=c1cccc2n1CC1CNC[C@H]2C1`, the Potency is more than 46 µM.
As to `CC(C)Oc1cccnc1N(C)C1CCN(Cc2ccccc2)CC1`, the Potency is more than 46 µM.
Consider `C[C@@H](N)Cc1cnc[nH]1`, for which the Potency is more than 46 µM.
Same read-out and setting: next, `CC(=O)NCCc1c[nH]c2ccccc12`: more than 46 µM; `O=C1CCCN1CC#CCN1CCCC1`: more than 46 µM; `CCCN1CCC[C@H](c2cccc(O)c2)C1`: more than 46 µM.
For the compound `Cc1c(C(=O)c2cccc3ccccc23)c2cccc3c2n1[C@H](CN1CCOCC1)CO3`, the Potency is more than 46 µM.
Turning to `CC(=O)OCC1=C(C(=O)O)N2C(=O)[C@@H](N)[C@@H]2SC1`, the Potency is more than 20.6 µM.
The same measure, in the same setting: for `CN[C@@H]1C[C@@H](c2ccc(Cl)c(Cl)c2)c2ccccc21` the value was more than 46 µM; for `NCCc1c[nH]c2ccc(O)cc12`, > 46 µM and > 20.6 µM; for `Cc1nc(-c2ccc(-c3ccc(C(=O)N4CCc5cc6c(cc54)C4(CCN(C)CC4)CO6)cc3)c(C)c2)no1`, more than 46 µM.
`Cc1nccc2c1[nH]c1ccccc12`: the Potency was > 46 µM and > 20.6 µM.
As to `C#CCOC(=O)C1=CCCN(C)C1`, the Potency is more than 46 µM.
